The full data set covers some 8,800 targets. This sample favours those with a hit. About 0.5% of all pairs of compound and target were hits.
Assays:
Test in all cases: log2 fold change, soluble protein after heating vs DMSO (PISA); higher = thermal stabilisation; K562 lysate, 10 uM; active = over 0.2 and 3.5 SD of the protein, either way, in both replicates (recomputed)
alvocidib = compound: CN1CC[C@H](c2c(O)cc(O)c3c(=O)cc(-c4ccccc4Cl)oc23)[C@H](O)C1 [alvocidib]
Summary of the method: (§1)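 Thermal stability, expressed as log-two fold change relative to solvent controls, is given from duplicates. Crude K562 extract in PBS pH 7.4 with 1 mM MgCl2, at 1 mg/mL protein, was treated with 10 μM compound for 30 min and heated in aliquots for 3 min across 48°C-58°C. After pooling, adjustment to 0.5% NP-40 at 4°C and centrifugation at 21,000xg for 90 min, supernatant protein was measured by TMTpro 16plex LC-MS/MS with channel sums equalised.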

Tubastatin A = compound: CN1CCc2c(c3ccccc3n2Cc2ccc(C(=O)NO)cc2)C1 [Tubastatin A]
Summary of the method: as §1

[1] = compound: CNC(=O)C1=CC=CC=C1NC2=NC(=NC=C2Cl)NC3=C(C=C(C=C3)N4CCOCC4)OC
Summary of the method: as §1

defactinib = compound: CNC(=O)c1ccc(Nc2ncc(C(F)(F)F)c(NCc3nccnc3N(C)S(C)(=O)=O)n2)cc1 [defactinib]
Summary of the method: as §1

[2] = compound: CNc1nc(-c2ccc3c(N)n[nH]c3c2)cc(N2C[C@@H](C(=O)NC3CCCCC3)CC[C@H]2C)n1
Summary of the method: as §1

encorafenib = compound: COC(=O)N[C@@H](C)CNc1nccc(-c2cn(C(C)C)nc2-c2cc(Cl)cc(NS(C)(=O)=O)c2F)n1 [encorafenib]
Summary of the method: as §1

[3] = compound: COC(=O)[C@H](CCSC)NC(=O)C1=C(C=C(C=C1)NC[C@H](CS)N)C2=CC=CC=C2
Summary of the method: as §1

alisertib = compound: COc1cc(Nc2ncc3c(n2)-c2ccc(Cl)cc2C(c2c(F)cccc2OC)=NC3)ccc1C(=O)O [alisertib]
Summary of the method: as §1

[4] = compound: COc1cc2nc(-c3cc(F)ccc3O)nc(N[C@@H]3CNC[C@H]3C(C)(C)O)c2cc1OC
Summary of the method: as §1

gefitinib = compound: COc1cc2ncnc(Nc3ccc(F)c(Cl)c3)c2cc1OCCCN1CCOCC1 [gefitinib]
Summary of the method: as §1

lapatinib = compound: CS(=O)(=O)CCNCc1ccc(-c2ccc3ncnc(Nc4ccc(OCc5cccc(F)c5)c(Cl)c4)c3c2)o1 [lapatinib]
Summary of the method: as §1

pictilisib = compound: CS(=O)(=O)N1CCN(Cc2cc3nc(-c4cccc5[nH]ncc45)nc(N4CCOCC4)c3s2)CC1 [pictilisib]
Summary of the method: as §1

crizotinib = compound: C[C@@H](Oc1cc(-c2cnn(C3CCNCC3)c2)cnc1N)c1c(Cl)ccc(F)c1Cl [crizotinib]
Summary of the method: as §1

[5] = compound: C[C@H](C1=CC=C(C=C1)C(=O)NC2=C3C=CNC3=NC=C2)N
Summary of the method: as §1

duvelisib = compound: C[C@H](Nc1ncnc2nc[nH]c12)c1cc2cccc(Cl)c2c(=O)n1-c1ccccc1 [duvelisib]
Summary of the method: as §1

gandotinib = compound: Cc1cc(Nc2cc(CN3CCOCC3)c3nc(C)c(Cc4ccc(Cl)cc4F)n3n2)n[nH]1 [gandotinib]
Summary of the method: as §1

tozasertib = compound: Cc1cc(Nc2cc(N3CCN(C)CC3)nc(Sc3ccc(NC(=O)C4CC4)cc3)n2)n[nH]1 [tozasertib]
Summary of the method: as §1

doramapimod = compound: Cc1ccc(-n2nc(C(C)(C)C)cc2NC(=O)Nc2ccc(OCCN3CCOCC3)c3ccccc23)cc1 [doramapimod]
Summary of the method: as §1

bafetinib = compound: Cc1ccc(NC(=O)c2ccc(CN3CC[C@H](N(C)C)C3)c(C(F)(F)F)c2)cc1Nc1nccc(-c2cncnc2)n1 [bafetinib]
Summary of the method: as §1

[6] = compound: Cc1cccc(CC(=O)N2CCc3c2ccc(-c2cn(C)c4ncnc(N)c24)c3F)n1
Summary of the method: as §1

Measured: log2 fold change

POLB (UniProt P06746)
inactive: alvocidib 0.023 | Tubastatin A -0.199 | [1] -0.062 | defactinib 0.028 | [2] -0.033 | encorafenib 0.045 | [3] 0.086 | alisertib 0.015 | [4] 0 | gefitinib 0.038 | lapatinib 0.017 | pictilisib 0.075 | crizotinib -0.003 | [5] 0.011 | duvelisib 0.018 | gandotinib -0.041 | tozasertib -0.015 | doramapimod -0.003 | bafetinib -0.024 | [6] -0.009

PRAME (UniProt P78395)
Sequence of UniProt P78395 (P78395 whole entry, looked up): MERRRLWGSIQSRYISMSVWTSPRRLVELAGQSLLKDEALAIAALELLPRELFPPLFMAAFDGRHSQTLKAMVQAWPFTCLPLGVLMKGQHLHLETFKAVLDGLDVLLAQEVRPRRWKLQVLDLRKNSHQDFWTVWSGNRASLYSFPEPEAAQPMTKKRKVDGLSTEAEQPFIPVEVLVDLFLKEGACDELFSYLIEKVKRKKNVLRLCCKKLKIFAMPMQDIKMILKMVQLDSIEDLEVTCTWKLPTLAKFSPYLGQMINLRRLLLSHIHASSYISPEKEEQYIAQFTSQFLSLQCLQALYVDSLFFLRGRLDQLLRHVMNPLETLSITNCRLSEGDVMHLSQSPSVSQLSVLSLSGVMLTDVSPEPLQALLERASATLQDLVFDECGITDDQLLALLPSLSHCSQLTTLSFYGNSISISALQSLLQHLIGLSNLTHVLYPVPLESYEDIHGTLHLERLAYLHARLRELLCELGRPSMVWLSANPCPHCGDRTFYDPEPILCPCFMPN
inactive: alvocidib 0.034 | Tubastatin A -0.111 | [1] 0.024 | defactinib 0.006 | [2] -0.006 | encorafenib -0.001 | [3] 0.13 | alisertib 0.014 | [4] 0.009 | gefitinib -0.007 | lapatinib -0.012 | pictilisib -0.008 | crizotinib -0.08 | [5] -0.015 | duvelisib 0.005 | gandotinib -0.037 | tozasertib -0.013 | doramapimod 0.007 | bafetinib -0.062 | [6] 0.056

PWP2 (UniProt Q15269)
inactive: alvocidib -0.014 | Tubastatin A -0.073 | [1] 0.027 | defactinib 0.042 | [2] 0.061 | encorafenib 0.035 | [3] -0.033 | alisertib 0.004 | [4] -0.007 | gefitinib -0.057 | lapatinib -0.017 | pictilisib -0.012 | crizotinib 0.001 | [5] -0.016 | duvelisib 0.005 | gandotinib -0.075 | tozasertib -0.013 | doramapimod -0.017 | bafetinib -0.023 | [6] 0.029

POLR2F (UniProt P61218)
inactive: alvocidib 0.272 | Tubastatin A -0.07 | [1] 0.031 | defactinib 0.085 | [2] 0.2 | encorafenib -0.036 | [3] -0.02 | alisertib 0.065 | [4] 0.003 | gefitinib -0.097 | lapatinib 0.036 | pictilisib -0.062 | crizotinib -0.024 | duvelisib -0.018 | gandotinib -0.166 | tozasertib 0.156 | doramapimod 0.025 | bafetinib -0.076 | [6] -0.189
active: [5] 1.12

PTGR2 (UniProt Q8N8N7)
Sequence of UniProt Q8N8N7 (Q8N8N7 whole entry, looked up): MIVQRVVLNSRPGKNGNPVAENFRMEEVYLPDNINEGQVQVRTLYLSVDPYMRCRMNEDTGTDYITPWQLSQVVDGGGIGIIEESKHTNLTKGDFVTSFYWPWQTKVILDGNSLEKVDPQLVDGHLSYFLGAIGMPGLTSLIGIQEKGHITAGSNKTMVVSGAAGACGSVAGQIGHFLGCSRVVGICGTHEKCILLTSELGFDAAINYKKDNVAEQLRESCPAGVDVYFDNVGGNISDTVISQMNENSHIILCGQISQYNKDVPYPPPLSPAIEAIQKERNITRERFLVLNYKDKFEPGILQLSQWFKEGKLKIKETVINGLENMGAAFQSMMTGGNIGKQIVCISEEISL
active: [3] 0.694
inactive: alvocidib 0.018 | Tubastatin A -0.023 | [1] 0.02 | defactinib 0.018 | [2] -0.021 | encorafenib -0.043 | alisertib 0.014 | [4] 0.004 | gefitinib -0.007 | lapatinib -0.003 | pictilisib 0.014 | crizotinib -0.029 | [5] -0.04 | duvelisib 0.02 | gandotinib 0.01 | tozasertib 0.04 | doramapimod -0.04 | bafetinib -0.003 | [6] -0.004

PRPF6 (UniProt O94906)
Sequence of UniProt O94906 (O94906 whole entry, looked up): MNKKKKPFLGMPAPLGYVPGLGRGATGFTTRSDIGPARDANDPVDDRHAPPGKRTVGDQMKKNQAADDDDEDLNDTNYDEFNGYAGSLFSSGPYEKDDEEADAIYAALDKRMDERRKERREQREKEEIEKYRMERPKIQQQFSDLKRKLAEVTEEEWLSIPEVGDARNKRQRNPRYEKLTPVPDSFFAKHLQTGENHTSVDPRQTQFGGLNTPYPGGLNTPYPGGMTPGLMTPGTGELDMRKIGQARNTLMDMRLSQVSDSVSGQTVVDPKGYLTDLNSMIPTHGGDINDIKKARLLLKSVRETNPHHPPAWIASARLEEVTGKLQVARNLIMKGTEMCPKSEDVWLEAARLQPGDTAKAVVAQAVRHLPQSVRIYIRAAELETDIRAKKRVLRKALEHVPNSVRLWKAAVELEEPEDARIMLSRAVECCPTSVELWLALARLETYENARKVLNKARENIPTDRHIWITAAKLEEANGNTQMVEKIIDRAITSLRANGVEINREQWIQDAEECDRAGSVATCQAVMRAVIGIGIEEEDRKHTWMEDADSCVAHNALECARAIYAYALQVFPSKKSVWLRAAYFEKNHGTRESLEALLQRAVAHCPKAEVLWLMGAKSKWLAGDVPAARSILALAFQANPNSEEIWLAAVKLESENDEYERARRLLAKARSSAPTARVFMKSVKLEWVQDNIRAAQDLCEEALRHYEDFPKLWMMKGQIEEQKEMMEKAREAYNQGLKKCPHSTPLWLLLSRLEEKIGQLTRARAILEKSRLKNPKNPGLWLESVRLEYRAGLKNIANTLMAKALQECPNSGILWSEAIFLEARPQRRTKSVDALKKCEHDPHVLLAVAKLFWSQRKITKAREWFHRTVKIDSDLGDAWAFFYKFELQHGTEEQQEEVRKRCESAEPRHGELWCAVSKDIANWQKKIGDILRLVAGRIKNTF
inactive: alvocidib 0.006 | Tubastatin A -0.096 | [1] 0.01 | defactinib 0.025 | [2] -0.011 | encorafenib 0.024 | alisertib 0.008 | [4] 0.009 | gefitinib -0.016 | lapatinib -0.008 | pictilisib 0.009 | crizotinib -0.06 | [5] -0.023 | duvelisib -0.023 | gandotinib -0.08 | tozasertib 0.023 | doramapimod 0.064 | bafetinib -0.056 | [6] 0.031
active: [3] 0.22

PI4K2B (UniProt Q8TCG2)
Sequence of UniProt Q8TCG2 (Q8TCG2 whole entry, looked up): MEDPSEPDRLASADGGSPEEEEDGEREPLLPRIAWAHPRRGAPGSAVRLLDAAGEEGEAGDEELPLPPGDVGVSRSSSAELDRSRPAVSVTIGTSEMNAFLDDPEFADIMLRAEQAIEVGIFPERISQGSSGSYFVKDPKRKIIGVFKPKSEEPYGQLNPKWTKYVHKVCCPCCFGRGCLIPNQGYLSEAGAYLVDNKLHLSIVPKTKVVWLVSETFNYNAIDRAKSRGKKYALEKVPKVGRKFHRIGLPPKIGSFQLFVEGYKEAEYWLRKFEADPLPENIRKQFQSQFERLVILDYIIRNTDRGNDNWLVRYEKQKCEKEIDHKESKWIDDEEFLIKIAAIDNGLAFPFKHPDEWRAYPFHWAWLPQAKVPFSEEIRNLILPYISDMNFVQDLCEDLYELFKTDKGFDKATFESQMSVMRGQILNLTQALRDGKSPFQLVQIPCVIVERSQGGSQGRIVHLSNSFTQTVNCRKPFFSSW
inactive: alvocidib -0.263 | Tubastatin A 0.12 | [1] -0.04 | defactinib -0.081 | [2] -0.057 | encorafenib 0.041 | [3] -0.005 | alisertib -0.068 | [4] -0.011 | gefitinib 0.107 | lapatinib 0.009 | pictilisib 0.039 | crizotinib -0.203 | [5] 0.134 | duvelisib 0.143 | gandotinib 0.041 | tozasertib 0.019 | doramapimod -0.026 | bafetinib -0.017 | [6] 0.003

PLIN2 (UniProt Q99541)
inactive: alvocidib -0.008 | Tubastatin A -0.107 | [1] -0.014 | defactinib 0.049 | [2] 0.002 | encorafenib 0.061 | [3] -0.107 | alisertib 0.044 | [4] -0.071 | gefitinib 0.104 | lapatinib -0.009 | pictilisib -0.041 | crizotinib -0.038 | [5] 0.023 | duvelisib 0.014 | tozasertib 0.096 | doramapimod -0.003 | bafetinib -0.067 | [6] 0.011
active: gandotinib -0.254

PRPH isoform 2 (UniProt P41219)
Sequence of UniProt P41219 (P41219 whole entry, looked up): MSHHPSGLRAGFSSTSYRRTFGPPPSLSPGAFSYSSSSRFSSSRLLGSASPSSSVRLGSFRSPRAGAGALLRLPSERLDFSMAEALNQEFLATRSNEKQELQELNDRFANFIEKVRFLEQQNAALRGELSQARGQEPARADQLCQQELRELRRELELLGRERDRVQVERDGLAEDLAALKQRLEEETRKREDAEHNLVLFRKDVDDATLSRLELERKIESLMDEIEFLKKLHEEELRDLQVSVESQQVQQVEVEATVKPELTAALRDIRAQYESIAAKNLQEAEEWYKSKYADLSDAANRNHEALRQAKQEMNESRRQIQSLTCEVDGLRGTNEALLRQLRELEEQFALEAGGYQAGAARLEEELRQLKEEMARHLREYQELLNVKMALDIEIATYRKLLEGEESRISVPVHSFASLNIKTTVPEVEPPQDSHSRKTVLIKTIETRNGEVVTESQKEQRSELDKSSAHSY
inactive: alvocidib 0.062 | Tubastatin A 0.021 | [1] -0.049 | defactinib -0.081 | [2] -0.133 | encorafenib -0.023 | [3] -0.178 | alisertib -0.012 | [4] -0.028 | gefitinib 0.014 | lapatinib 0.082 | pictilisib 0.131 | crizotinib 0.05 | [5] 0.03 | duvelisib 0.051 | gandotinib -0.08 | tozasertib 0.096 | doramapimod -0.015 | bafetinib 0.025 | [6] 0.001

PLA2G4B isoform 6 (UniProt P0C869)
Sequence of UniProt P0C869 (P0C869 whole entry, looked up): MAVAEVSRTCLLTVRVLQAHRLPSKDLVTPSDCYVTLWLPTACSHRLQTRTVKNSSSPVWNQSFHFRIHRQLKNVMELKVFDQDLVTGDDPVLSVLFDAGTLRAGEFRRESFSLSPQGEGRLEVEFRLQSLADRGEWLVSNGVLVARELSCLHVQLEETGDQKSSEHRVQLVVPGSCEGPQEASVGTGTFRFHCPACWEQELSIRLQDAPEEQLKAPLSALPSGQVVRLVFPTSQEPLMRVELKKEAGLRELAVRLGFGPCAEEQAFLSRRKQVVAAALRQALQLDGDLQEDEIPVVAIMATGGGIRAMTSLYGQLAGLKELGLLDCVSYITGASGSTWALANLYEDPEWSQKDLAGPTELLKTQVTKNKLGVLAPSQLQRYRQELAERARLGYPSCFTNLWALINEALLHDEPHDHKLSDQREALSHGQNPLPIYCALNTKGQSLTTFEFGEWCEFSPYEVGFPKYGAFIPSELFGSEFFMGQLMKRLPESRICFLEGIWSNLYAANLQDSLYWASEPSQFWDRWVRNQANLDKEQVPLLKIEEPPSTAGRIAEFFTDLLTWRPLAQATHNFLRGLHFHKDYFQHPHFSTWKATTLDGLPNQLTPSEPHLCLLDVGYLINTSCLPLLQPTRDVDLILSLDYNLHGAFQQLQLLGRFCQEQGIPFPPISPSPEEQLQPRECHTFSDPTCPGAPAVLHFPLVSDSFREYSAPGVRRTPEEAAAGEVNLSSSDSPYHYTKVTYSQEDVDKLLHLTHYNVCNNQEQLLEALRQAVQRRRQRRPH
inactive: alvocidib -0.035 | Tubastatin A 0.054 | [1] -0.032 | defactinib 0.024 | [2] 0.051 | encorafenib 0.09 | [3] 0.177 | alisertib -0.009 | [4] 0.073 | gefitinib 0.115 | lapatinib -0.001 | pictilisib -0.032 | crizotinib -0.49 | [5] -0.015 | duvelisib -0.038 | gandotinib 0.069 | tozasertib -0.009 | doramapimod 0 | bafetinib -0.133 | [6] 0.086

PPIE (UniProt Q9UNP9)
inactive: alvocidib -0.131 | Tubastatin A 0.025 | [1] -0.047 | defactinib -0.018 | [2] 0.023 | encorafenib -0.025 | [3] -0.041 | alisertib -0.036 | [4] 0.005 | gefitinib 0.034 | lapatinib 0.03 | pictilisib 0 | crizotinib -0.02 | [5] -0.234 | duvelisib 0.006 | gandotinib 0.144 | tozasertib 0.014 | doramapimod 0.062 | bafetinib 0.009 | [6] 0.102

PKN1 isoform 2 (UniProt Q16512)
Sequence of UniProt Q16512 (Q16512 whole entry, looked up): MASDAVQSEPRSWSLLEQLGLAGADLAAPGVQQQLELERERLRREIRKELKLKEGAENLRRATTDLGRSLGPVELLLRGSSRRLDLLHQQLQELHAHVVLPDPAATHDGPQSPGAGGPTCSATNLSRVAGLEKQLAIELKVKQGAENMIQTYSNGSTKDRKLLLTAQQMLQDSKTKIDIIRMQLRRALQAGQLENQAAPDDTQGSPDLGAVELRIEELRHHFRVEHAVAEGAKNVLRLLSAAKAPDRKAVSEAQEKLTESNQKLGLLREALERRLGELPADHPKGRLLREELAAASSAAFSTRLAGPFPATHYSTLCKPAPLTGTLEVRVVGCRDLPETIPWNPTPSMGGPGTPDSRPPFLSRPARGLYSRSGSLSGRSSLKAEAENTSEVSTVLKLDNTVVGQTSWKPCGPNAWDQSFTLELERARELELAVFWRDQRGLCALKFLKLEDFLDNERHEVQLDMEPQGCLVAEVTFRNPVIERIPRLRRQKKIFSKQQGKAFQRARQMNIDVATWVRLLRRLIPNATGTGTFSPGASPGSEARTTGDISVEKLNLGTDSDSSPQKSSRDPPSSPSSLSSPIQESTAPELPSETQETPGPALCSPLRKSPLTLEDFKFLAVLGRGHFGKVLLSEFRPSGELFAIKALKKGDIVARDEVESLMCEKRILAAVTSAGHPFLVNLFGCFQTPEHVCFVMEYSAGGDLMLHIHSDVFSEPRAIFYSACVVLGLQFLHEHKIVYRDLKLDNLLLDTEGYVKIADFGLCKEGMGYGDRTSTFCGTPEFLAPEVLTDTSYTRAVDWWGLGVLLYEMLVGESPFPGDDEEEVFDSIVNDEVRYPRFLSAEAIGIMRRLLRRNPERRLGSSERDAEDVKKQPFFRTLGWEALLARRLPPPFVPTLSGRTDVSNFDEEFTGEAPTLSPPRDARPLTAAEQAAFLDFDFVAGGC
inactive: alvocidib -0.036 | Tubastatin A -0.056 | [1] -0.001 | defactinib -0.079 | [2] -0.003 | encorafenib 0.075 | [3] 0.116 | alisertib -0.009 | [4] -0.1 | gefitinib -0.005 | lapatinib 0.038 | pictilisib -0.005 | crizotinib -0.032 | [5] 0.095 | duvelisib -0.014 | gandotinib -0.233 | tozasertib -0.005 | doramapimod 0.108 | bafetinib -0.069 | [6] 0.04

PHKB isoform 3 (UniProt Q93100)
inactive: alvocidib 0.04 | Tubastatin A -0.099 | [1] 0.223 | defactinib -0.006 | [2] -0.018 | encorafenib -0.019 | [3] 0.015 | alisertib 0.006 | [4] 0.107 | gefitinib 0.03 | lapatinib -0.042 | pictilisib 0.025 | crizotinib 0.026 | [5] -0.126 | duvelisib -0.025 | gandotinib 0.127 | tozasertib -0.021 | doramapimod -0.061 | bafetinib -0.012 | [6] 0.027

PRKAB2 (UniProt O43741)
active: [5] -0.698
inactive: alvocidib -0.122 | Tubastatin A -0.016 | [1] 0.286 | defactinib 0.057 | [2] 0.062 | encorafenib -0.04 | [3] -0.09 | alisertib -0.062 | [4] 0.058 | gefitinib -0.126 | lapatinib -0.029 | pictilisib 0.09 | crizotinib -0.013 | duvelisib 0.019 | gandotinib 0.25 | tozasertib 0.111 | doramapimod 0.039 | bafetinib 0.052 | [6] 0.142

POLR2G (UniProt P62487)
inactive: alvocidib -0.034 | Tubastatin A 0.012 | [1] 0.038 | defactinib 0.027 | [2] 0.019 | encorafenib 0.007 | [3] -0.032 | alisertib 0.016 | [4] 0.017 | gefitinib -0.01 | lapatinib -0.001 | pictilisib -0.048 | crizotinib 0.016 | [5] -0.04 | duvelisib 0.03 | gandotinib -0.002 | tozasertib -0.04 | doramapimod -0.011 | bafetinib 0.004 | [6] -0.006

PTPN7 isoform 3 (UniProt P35236)
Sequence of UniProt P35236 (P35236 whole entry, looked up): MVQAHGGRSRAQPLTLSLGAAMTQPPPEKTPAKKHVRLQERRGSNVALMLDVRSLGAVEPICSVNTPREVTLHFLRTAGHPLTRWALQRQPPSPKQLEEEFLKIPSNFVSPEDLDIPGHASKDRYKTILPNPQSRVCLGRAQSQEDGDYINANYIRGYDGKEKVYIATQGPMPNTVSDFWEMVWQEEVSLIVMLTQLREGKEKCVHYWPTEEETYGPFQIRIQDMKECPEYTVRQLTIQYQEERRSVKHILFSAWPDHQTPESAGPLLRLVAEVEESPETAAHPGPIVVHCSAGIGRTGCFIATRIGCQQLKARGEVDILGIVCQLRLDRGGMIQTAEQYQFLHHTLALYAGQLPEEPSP
inactive: alvocidib -0.082 | Tubastatin A -0.138 | [1] 0.057 | defactinib 0.017 | [2] 0.038 | encorafenib -0.051 | [3] 0.122 | alisertib 0.021 | [4] -0.023 | gefitinib -0.025 | lapatinib -0.025 | pictilisib -0.04 | crizotinib 0.043 | [5] -0.028 | duvelisib -0.006 | gandotinib 0.056 | tozasertib 0 | doramapimod 0.007 | bafetinib 0.036 | [6] 0.115

From the supplement of paper PMC10849652
